Source: PubChem BioAssay
Rab9 prom act: qHTS Assay for Rab9 Promoter Activators | Huh7 Rab9 promoter-luciferase reporter, luminescence, 24 h | Potency, µM (top dose mostly 9.22 µM), actives largely listed as activators | actives 2.8% (n = 320,000); also: nearly all actives have a fitted effect of over 60% in size
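Promoter activation is measured as luciferase luminescence in Huh7 cells stably transfected with a Rab9 promoter–luciferase construct, following 24 h compound exposure at 37 °C and 10 min reagent incubation at ambient temperature.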
uPA generation: qHTS for Inhibitors of Cell Surface uPA Generation. Potency, µM (series often up to 38.3 µM), hits mostly inhibitors. actives 0.31% (n = 330,000). AID 540303, 2011. cell surface uPA generation assay, qHTS; active = well fitted inhibition curve with a large enough effect; inconclusive = small, poorly fitted or top-dose-only effect; inactive = no such curve, though single readings can be large or run the other way; tested in mouse RAW 264.7 cells; also: nearly all actives have a fitted effect of over 55% in size
FLuc modulator: qHTS profiling assay for firefly luciferase inhibitor/activator using purifed enzyme and Km concentrations of substrates (counterscreen for miR-21 project). Luciferin 4-monooxygenase (Photinus pyralis), P08659. purified FLuc, Km substrates, luminescence inhibition. Potency, µM (titrated, usually from 57.5 µM), usual class: inhibitors. actives 6.9% (n = 360,000); also: nearly all actives have a fitted effect of over 55% in size
Target sequence (P08659 whole entry, looked up): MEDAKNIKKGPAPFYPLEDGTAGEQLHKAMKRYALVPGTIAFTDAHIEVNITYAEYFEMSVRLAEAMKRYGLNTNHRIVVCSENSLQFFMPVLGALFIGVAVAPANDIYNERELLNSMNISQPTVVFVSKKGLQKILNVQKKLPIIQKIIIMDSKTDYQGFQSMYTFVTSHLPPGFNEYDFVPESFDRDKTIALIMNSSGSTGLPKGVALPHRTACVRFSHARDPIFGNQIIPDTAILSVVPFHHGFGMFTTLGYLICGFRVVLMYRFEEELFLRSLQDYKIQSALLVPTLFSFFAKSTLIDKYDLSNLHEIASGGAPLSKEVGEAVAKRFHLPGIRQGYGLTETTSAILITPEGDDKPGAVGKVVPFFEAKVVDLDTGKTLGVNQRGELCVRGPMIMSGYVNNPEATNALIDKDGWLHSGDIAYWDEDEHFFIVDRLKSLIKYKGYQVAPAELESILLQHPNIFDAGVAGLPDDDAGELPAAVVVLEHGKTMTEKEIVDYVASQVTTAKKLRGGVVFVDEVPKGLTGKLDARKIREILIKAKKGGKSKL
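Biochemical qHTS of compounds, final roughly 60 µM downward over six points, against 10 nM purified firefly luciferase using Km concentrations of substrates (10 uM D-luciferin, 10 uM ATP) in Tris acetate pH 7.5 buffer; luminescence output.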
ELG1 genotoxic: qHTS screen for small molecules that induce genotoxicity in human embryonic kidney (HEK293T) cells expressing luciferase-tagged ELG1. HEK293T ELG1-luciferase reporter, luminescence, 16 h. actives 1.3% (n = 330,000). Potency, µM (highest dose often 46 µM), actives largely listed as activators; also: nearly all actives have a fitted effect of over 60% in size
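Luminescence read-out: rising ELG1-luciferase signal, reflecting elevated ELG1 protein under genetic stress, flags genotoxic compounds. Cells were treated for 16 hr at 37 °C before ONE-Glo detection.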
SMN2 splice up: qHTS Assay for Enhancers of SMN2 Splice Variant Expression | actives 2.8% (n = 210,000) | Potency, µM (highest dose often 46.1 µM), usual class: activators | HEK293 SMN2-luciferase splicing reporter, luminescence, 30-36 h; also: nearly all actives have a fitted effect of over 55% in size
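qHTS luciferase splicing reporter: luminescence rises when SMN2 exon 7 is included in transfected HEK293 cells. Compound exposure lasted 30-36 h at 37C, with 4.5 mM final sodium butyrate as control, followed by a ONE-Glo read.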
NPC1 promoter act: qHTS Assay for NPC1 Promoter Activators; Huh7 NPC1 promoter luciferase reporter, 24 h; Potency, µM (series often up to 9.22 µM), hits mostly activators; actives 2.4% (n = 320,000); also: nearly all actives have a fitted effect of over 60% in size
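Stable NPC1-promoter luciferase Huh7 line; cpd (DMSO) 24 h, 37 °C, 5% CO2; Amplite luciferase reagent 10 min RT; luminescence readout. qHTS format.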
A number is an active result; . = inactive; ? = inconclusive; / = not tested or not shown. This is a sample that favours compounds with a hit; in the whole collection about 7.3% have one here. Unless noted, calls follow the shape of the dose curve; as a rule, active = well fitted curve in the direction sought with a large enough effect; inconclusive = small, poorly fitted or top-dose-only effect, or another doubt; inactive = no such curve, though single readings can be large; an effect the other way counts as inactive or inconclusive.

SMILES | Rab9 prom act | uPA generation | FLuc modulator | ELG1 genotoxic | SMN2 splice up | NPC1 promoter act
CCc1ccc(N2CC(C(=O)N3CCN(c4ccccn4)CC3)CC2=O)cc1 (configuration not stated) | . | . | . | . | / | .
COc1ccccc1C(=O)NNC1=NS(=O)(=O)c2ccccc21 | . | . | ? | . | / | .
CC/C(=N\NC(=O)c1csc(C)c1C)c1cccs1 | 1.12µM | . | 2.39µM | ? | 14.1µM | 2µM
Cc1ccc(NC(=S)N/N=C/c2c(C)[nH]c3ccccc23)cc1 | . | . | 19µM | . | . | .
Cc1ccnc(NC(=O)c2oc3ccccc3c2C)c1 | 2.51µM | . | 1.2µM | ? | / | 2.82µM
COc1cccc(C=NNC(=O)c2ccncc2)c1O | / | . | / | / | / | /
O=C(CSc1ncnc2ccccc12)NCc1ccco1 | . | . | . | . | . | .
COc1ccccc1N1CCN(Cc2nc(-c3cc(OC)c(OC)c(OC)c3)no2)CC1 | / | / | . | / | . | /
COc1cc(OC)c(NC(=O)CCc2nc(-c3ccc(C)cc3)no2)cc1Cl | . | . | 21µM | . | . | .
COc1ccc(Nc2ncccc2C(=O)O)cc1 | ? | / | 15.1µM | 14.6µM | . | ?
CN(C)CCNC(=S)Nc1ccc(-c2nc3ccccc3[nH]2)cc1 | 1.58µM | . | 9.53µM | . | 11.2µM | 2.24µM
O=C(OCc1cc(=O)n2nc(-c3cccs3)sc2n1)c1ccccc1Br | / | / | . | / | / | /
COc1ccc(-n2c(-c3ccc(F)cc3)cnc2SCC(=O)NCc2ccco2)cc1 | . | . | 24µM | ? | . | .
Cc1cc(N2CCN(c3ccccc3)CC2)nc2ccccc12 | . | . | 15µM | . | / | .
c1ccc(NCc2nc(-c3ccccc3)no2)cc1 | ? | . | 17µM | 23µM | ? | ?
CCc1ccc2oc(-c3ccc(OC)cc3)cc(=Nc3c(C)n(C)n(-c4ccccc4)c3=O)c2c1 | ? | 8.9µM | 8.5µM | . | . | ?
Cc1cc(O)c(C(=O)/C=C/c2ccccc2Br)c(=O)o1 | . | . | ? | . | / | .
COc1ccc(Nc2ncc(C(=O)N3CCN(Cc4ccccc4)CC3)c3ccccc23)cc1 | . | . | 19µM | . | . | .
CCOC(=O)COc1ccc2nsnc2c1Cl | . | . | ? | . | . | .
COc1cc(OC)c2cc(C(=O)N/N=C/c3cccc(OC)c3O)[nH]c2c1 | . | . | ? | ? | / | .
Cc1ccc(C)c(OCc2cc(C(=O)N3CCOCC3)no2)c1 | ? | ? | 21.3µM | ? | / | .
COc1cccc(/C=N/c2nc3ccccc3n2C)c1O | . | . | ? | . | / | .
CCc1sc(C(=O)Nc2cccnc2)cc1Br | ? | . | 10.7µM | ? | / | ?
CCOc1ccc(C(=O)/C=C/Nc2ccc(S(=O)(=O)Nc3onc(C)c3C)cc2)cc1 | . | . | 15µM | ? | ? | .
CCNC(=O)c1ccc2c(c1)S(=O)(=O)c1ccccc1C2=O | . | . | . | . | . | .
SMILES | Rab9 prom act | uPA generation | FLuc modulator | ELG1 genotoxic | SMN2 splice up | NPC1 promoter act
Cc1ccc(CNC(=O)c2cnc3c(-c4ccccc4)c(C)nn3c2C)o1 | / | / | . | / | / | /
CCN(CC)CCn1c2ccccc2c2nc3ccc([N+](=O)[O-])cc3cc21 | . | . | ? | 23.1µM | / | .
CCOc1ccc(NC(=S)NC(=O)c2c(Br)cnn2C)c([N+](=O)[O-])c1 | . | . | 6µM | . | . | .
COc1cccc(C(=O)/C=C2\Sc3ccccc3N2C)c1 | 0.89µM | . | 1.1µM | 1.5µM | 6.3µM | 0.71µM
COc1ccc(C(=O)NCC(c2cccnc2)N2CCN(c3ccc(F)cc3)CC2)cc1 (configuration not stated) | / | / | . | / | / | /
CCc1ccc(S(=O)(=O)Nc2ccc(-c3ccc(N4CCCC4)nn3)cc2)cc1 | / | / | . | / | / | /
COc1cccc(Nc2nc3cc(Cl)c(Cl)cc3nc2-n2nc(C)cc2C)c1 | / | / | . | / | . | /
